# Laboratory results from PubChem BioAssay AID1117361 (Southern Research Institute, 2015).
# Among all 3,600 compounds or so, about 900 (25%) were called active. How the calls were made is not given here. Not all results are given here. Results with a measured potency or affinity are listed apart.
# Biological target: Protein Tat (Human immunodeficiency virus type 1 group M subtype B (isolate HXB2)) (UniProt P04608)
# Experiment: HIV-1 Tat–TAR interaction blockers – biochemical, fluorescence polarization, FAM-labeled TAR RNA, counter-screen for Vif-APOBEC3G degradation inhibitor project, dose response (AID 1117361)
# Conditions: Tat-TAR RNA binding; series mostly up to 100 µM
row,Compound,outcome
1,CCOc1ccc2nc(SCc3ccc(C(=O)OC)o3)[nH]c2c1,inactive
2,COC(=O)c1ccc(Cn2c(C)cc(C)[n+]2C)o1,inactive
3,COc1ccccc1N1CCN(C(=O)c2ccoc2C)CC1,inactive
4,COc1ccc(S(=O)(=O)N2CCN(C(=O)c3cc4c(s3)CCC4)CC2)cc1,inactive
5,O=C(c1ccco1)N(CCC(c1ccccc1)c1ccco1)Cc1ccc(F)cc1 (configuration not stated),inactive
6,Cc1cccc(OCCC(=O)Nc2c(C)n(C)n(-c3ccccc3)c2=O)c1,inactive
7,Cc1c(NC(=O)COC(=O)c2ccccc2Cl)c(=O)n(-c2ccccc2)n1C,inactive
8,CCOC(=O)Nc1cc(C)c(Cl)cc1OC,inactive
9,CC(C)(C)NC(=O)c1cc([N+](=O)[O-])ccc1N1CCCCC1,inactive
10,Nc1cc(C(=O)O)ccc1N1CCCCC1,inactive
11,Cc1ccc(Cn2c(SCC(C)C)nc3c2c(=O)n(C)c(=O)n3C)cc1,inactive
12,CCn1c(C)cc(=S)c2ccccc21,inactive
13,CCN(CC(=O)Nc1ccc(NC(C)=O)cc1)C(=O)C1CCCC1,inactive
14,O=C(Cn1c2[n+](c3ccc(C(F)(F)F)cc31)CCCCC2)Nc1c(F)cccc1F,inactive
15,Cc1ccc(C(=O)Nc2nc(=O)n(C(=O)c3ccccc3C)s2)cc1,inactive
16,CCS(=O)(=O)c1ccc2oc(Nc3cccc(OC)c3)nc2c1,inactive

row,Compound,outcome
1,Cc1nn(Cc2ccccc2)c(C)c1NC(=O)Cn1nc([N+](=O)[O-])c(Cl)c1C,inactive
2,O=c1[nH]nc(Cc2ncc(C(F)(F)F)cc2Cl)c2ccccc12,inactive
3,COc1ccc(N2CCN(c3oc(COc4ccc(Cl)cc4Cl)nc3C#N)CC2)cc1,inactive
4,N#Cc1nc(COc2ccc(Cl)cc2Cl)oc1N1CCOCC1,inactive
5,O=C1CN(C(=O)CSc2nnc(C3CC3)n2-c2ccccc2)c2ccccc2N1,inactive
6,Cc1nc(Nc2ccc(S(N)(=O)=O)cc2)sc1C(=O)Nc1ccccc1,inactive
7,O=C(Nc1cnccn1)c1csc2ccccc12,inactive
8,Clc1ccc2c(c1)nc1n2CCCC1,inactive
9,COc1ccc(CCNS(=O)(=O)CCNC(=O)c2ccc3c(c2)OCO3)cc1,inactive
10,O=C1NCC(O)=C1C=NC12CC3CC(CC(C3)C1)C2,inactive
11,CCn1ncc(/C=N/NS(=O)(=O)c2ccc(Cl)cc2)c1C,inactive
12,C=CCN(CC=C)S(=O)(=O)c1ccc(C(=O)Nc2nnc(COC)o2)cc1,inactive
13,Cc1cccc(OCc2nc(C)cc(=O)[nH]2)c1,inactive
14,O=C(CNC(=O)c1ccc(Cl)cc1Cl)OCc1nnc(-c2ccccc2Br)o1,inactive
15,Clc1ccc(-c2ccc(SCc3ccccn3)nn2)cc1,inactive
16,CCCOc1ccccc1C1CC(=O)NC2=C1C(=O)CCC2 (configuration not stated),inactive
